CHX counter: affects cycloheximide protein synthesis inhibition readout, counter-screen. max response, %. AID 2314. cell reporter, cycloheximide protein synthesis inhibition counterscreen. 300,000 compounds, 12% hits; in the data active means max response mostly above about 13%, no sharp cut-off; inactive means mostly below about 14%; further: read at 38.3 µM for the half of the compounds with a filed dose; 0% is about no effect
LmPK inhibitor: inhibitors of Leishmania mexicana pyruvate kinase. 290,000 compounds, 0.37% hits. AID 1721. Potency, µM (top dose mostly 57.5 µM), inactives show at the top dose activity change, negative = inhibition, actives largely listed as inhibitors. purified LmPK, Kinase-Glo ATP luminescence, 1 h; further: potency means the concentration at half of the fitted maximal effect; on the % scale 0 is the no-effect control and ±100 the full control effect
Target sequence (Q27686 whole entry, looked up): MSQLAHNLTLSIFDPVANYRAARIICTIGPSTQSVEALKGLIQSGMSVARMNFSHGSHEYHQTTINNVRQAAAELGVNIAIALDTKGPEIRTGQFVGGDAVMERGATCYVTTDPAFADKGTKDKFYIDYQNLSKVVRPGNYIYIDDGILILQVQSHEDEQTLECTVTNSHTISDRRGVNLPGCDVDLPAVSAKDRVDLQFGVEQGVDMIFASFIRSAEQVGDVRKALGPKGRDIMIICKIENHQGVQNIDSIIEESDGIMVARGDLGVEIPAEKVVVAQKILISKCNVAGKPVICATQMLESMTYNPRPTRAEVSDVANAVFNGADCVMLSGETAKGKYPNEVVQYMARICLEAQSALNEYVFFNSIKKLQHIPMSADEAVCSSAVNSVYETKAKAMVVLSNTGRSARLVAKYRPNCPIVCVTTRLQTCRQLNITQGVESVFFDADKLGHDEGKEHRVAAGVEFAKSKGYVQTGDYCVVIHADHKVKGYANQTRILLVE
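ATP generated from ADP (0.1 mM) and PEP (0.5 mM) by 0.1 nM LmPK over 1 h at room temperature (pH 7.2 imidazole buffer) was detected by coupled luciferase luminescence. Values were normalized to uninhibited and no-enzyme wells.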
Tb PYK inh: inhibitors of Trypanosoma brucei pyruvate kinase; Q57TT1; TbPYK enzyme, Kinase-Glo Plus ATP luminescence, 45 min; Potency, µM (doses to about 76.8 µM), for inactives: at the highest dose activity, negative = inhibition, actives largely listed as inhibitors; 410,000 compounds, 0.12% hits; further: potency means the concentration at half of the fitted maximal effect; on the % scale 0 is the no-effect control and ±100 the full control effect; nearly all actives have a fitted effect of over 50% in size
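Readout: single end-point luminescence (Kinase-Glo Plus, 10 min). Reaction conditions were TbPYK/substrate plus 130 uM ADP, 45 min at RT, pH 7.2 TEA buffer. No-enzyme wells served as controls, and data were normalized before concentration-response fitting.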
RE007 growth inh: less growth of the S. pombe RE007 Vpr strain | S. pombe RE007 Vpr strain, BacTiter-Glo ATP luminescence, 24 h | Potency, µM (top dose mostly 92.2 µM), for the others: at the top dose activity change, negative = less growth, usual class: inhibitors | 360,000 compounds, 0.21% hits | AID 651644; active means well fitted falling curve with a large enough effect; inconclusive means small, poorly fitted or top-dose-only effect; inactive means no such curve, though single readings can be large or run the other way; further: potency means the concentration at half of the fitted maximal effect; on the % scale 0 is the no-effect control and ±100 the full control effect; nearly all actives have a fitted effect of over 50% in size
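Fission yeast RE007 carrying one integrated HIV-1 vpr copy, seeded at OD 0.01 in PMG+AL medium with 23 nL pinned compound. Grown 24 h at 30 degrees; viability read by BacTiter-Glo luminescence after 5 min.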
Giardia FBPA inh: inhibitors of Giardia lamblia fructose-1,6-bisphosphate aldolase; AID 2451; Potency, µM (titrated, usually from 59.6 µM), for the others: at the highest dose activity, negative = inhibition, usual class: inhibitors; 290,000 compounds, 0.71% hits; purified Giardia FBPA; A8B2U2; further: potency means the concentration at half of the fitted maximal effect; on the % scale 0 is the no-effect control and ±100 the full control effect; nearly all actives have a fitted effect of over 55% in size
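Giardia FBPA (40 nM reagent) was preincubated 10 min at RT with compound (up to 57.5 uM final), then substrate plus GAPDH/TPI/NAD/arsenate coupling system with diaphorase/resazurin was added; resorufin fluorescence (525/598 nm) was read after 20 min.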
Shiga toxin inh: inhibitors of Shiga toxin in Vero cells; Vero cells, Shiga toxin protein synthesis inhibition reporter; inhibition, % at 38.7 µM; 290,000 compounds, 9.2% hits; AID 2315; in the data active means inhibition mostly above about 28%, no sharp cut-off; inactive means mostly below about 43%; further: 0% is about no effect
The depositor's hits bear a star; [ ] = dose if it differs, or a comment. This is one part of a sample in which hits are shown more often than they occur. Unless noted, the call rests on the fitted dose curve; in most records, active means well fitted curve in the direction sought with a large enough effect; inconclusive means small, poorly fitted or top-dose-only effect, or another doubt; inactive means no such curve, though single readings can be large; an effect the other way counts as inactive or inconclusive.

CSc1ccc(/C=N/Nc2nc(C)cc(C)n2)cc1 was read as CHX counter 41.7*, LmPK inhibitor -6.7%, Tb PYK inh -2.0%, RE007 growth inh -2.3%, Giardia FBPA inh -11.2% and Shiga toxin inh 33.2*.
Cc1sc(=NC(=O)c2ccco2)n(C)c1-c1ccccc1 was read as CHX counter 40.1*, LmPK inhibitor -12.5%, Tb PYK inh -0.4%, RE007 growth inh -5.2%, Giardia FBPA inh 1.8% and Shiga toxin inh 52.3*.
Screening O=C(NC1CCCCC1)c1cccs1 returned CHX counter 24.3*, LmPK inhibitor 5.0%, Tb PYK inh -5.2%, RE007 growth inh -16.7%, Giardia FBPA inh -1.0% and Shiga toxin inh 32.6.
CCn1cc(Br)c(C(=O)Nc2ccc(F)c(Cl)c2)n1 was read as CHX counter 53.5*, LmPK inhibitor -2.5%, Tb PYK inh -11.5%, RE007 growth inh inconclusive, Giardia FBPA inh 0.8% and Shiga toxin inh 73.4*.
CCc1nnc(SCc2ccc([N+](=O)[O-])cc2)nc1CC was read as Tb PYK inh 7.7% and RE007 growth inh 5.4%.
Screening COc1ncnc2c1oc1ccccc12 returned CHX counter 48.3*, LmPK inhibitor -4.9%, Tb PYK inh -2.1%, RE007 growth inh 1.2%, Giardia FBPA inh 0.5% and Shiga toxin inh 111.9*.
`O=C(NCCN1CCCCC1)Nc1ccc(Br)cc1` gave CHX counter 2.7, LmPK inhibitor -0.9%, Tb PYK inh 0.6%, RE007 growth inh -16.8%, Giardia FBPA inh 7.9% and Shiga toxin inh 22.3.
Nc1ncnc2c1ncn2[C@@H]1O[C@@H](CO)[C@H](O)[C@H]1O was read as Giardia FBPA inh -1.5%[21.7 µM].
For CCN(CC)c1ccc(/C=N/NC(=O)CC(C)C)cc1 the results were CHX counter 47.3*, LmPK inhibitor 7.1%, Tb PYK inh 4.6%, RE007 growth inh -2.9%, Giardia FBPA inh -1.5% and Shiga toxin inh 47.3*.
For O=C(Nc1c(C(=O)O)oc2ccccc12)c1ccc(C(F)(F)F)cc1 the results were Tb PYK inh -4.3%.
Screening Nc1nccc(-c2ccc3noc(-c4ccc(Cl)cc4)c3c2)n1 returned Tb PYK inh 0.0%.
For COc1ccc(-c2nc(CS(=O)(=O)CC(=O)Nc3ccc(Cl)cc3)c(C)o2)cc1 the results were CHX counter 19.4*, LmPK inhibitor -0.8%, Tb PYK inh 0.6%, RE007 growth inh 2.7%, Giardia FBPA inh 4.9% and Shiga toxin inh 40.3*.
Nc1nnc(-c2ccccc2[N+](=O)[O-])o1 was read as CHX counter -1.5, LmPK inhibitor -12.3%, Tb PYK inh -3.3%, RE007 growth inh 5.3%, Giardia FBPA inh 0.9% and Shiga toxin inh -8.9.
Cc1ccc(/C(N)=N/OC(=O)COc2cccc3ccccc23)cc1 was read as Tb PYK inh -6.9% and RE007 growth inh -4.7%.
Screening CCOC(=O)c1c(C)[nH]c(C)c1S(=O)(=O)N1CCC(C(=O)N2CCN(c3cccc(C)c3C)CC2)CC1 returned Tb PYK inh 4.5%.
O=C(Nc1ccccc1Cl)c1ccccc1 was read as CHX counter 30.1*, LmPK inhibitor 3.9%[11.5 µM], Tb PYK inh 0.4%, RE007 growth inh 0.4%, Giardia FBPA inh 1.2% and Shiga toxin inh 148.1*.
Screening Cc1nn(CC(=O)c2ccccc2Cl)c(C)c1[N+](=O)[O-] returned CHX counter 47.9*, LmPK inhibitor inconclusive, Tb PYK inh 1.8%, RE007 growth inh 24.8%, Giardia FBPA inh -0.8% and Shiga toxin inh 93.1*.
`CN(CC(=O)Nc1ccccc1C(=O)NC1CC1)Cc1cccs1` gave Tb PYK inh 1.4% and RE007 growth inh -14.4%.
Screening O=C(Nc1cccc(-c2nc3ccccc3s2)c1)c1cc(-n2cnnc2)ccc1Cl returned CHX counter 29.5*, LmPK inhibitor 0.3%, Tb PYK inh 6.7%, RE007 growth inh 3.0%, Giardia FBPA inh -1.1% and Shiga toxin inh 58.2.
For CC(C)c1ccc(NC(=O)[C@@H](C)NC(=O)[C@@H]2Cc3ccccc3CN2)cc1 the results were CHX counter 10.3, LmPK inhibitor 4.1%, Tb PYK inh -6.2%, RE007 growth inh -1.5% and Shiga toxin inh 12.2.
Screening Cc1ccc(S(=O)(=O)SCCCSS(=O)(=O)c2ccc(C)cc2)cc1 returned Tb PYK inh 3.98µM* and RE007 growth inh inconclusive.
Clc1ccccc1Cn1cccc1C1=NC(Cc2ccccc2)CO1 (stereo unspecified) was read as Tb PYK inh -0.4%.
Screening CC(C)CCN=CC1=C(O)CC(c2ccccc2)CC1=O (stereo unspecified) returned CHX counter 28.9*, LmPK inhibitor -13.2%, Tb PYK inh 0.4%, RE007 growth inh -13.6%, Giardia FBPA inh 2.5% and Shiga toxin inh 52.6.
For CCc1nc(SCc2ccc(Br)cc2)n[nH]1 the results were CHX counter 25.9*, LmPK inhibitor -1.5%, Tb PYK inh 4.4%, RE007 growth inh -18.7%, Giardia FBPA inh -1.0% and Shiga toxin inh 115.7*.
Screening COc1ccc(CN2CCN(Cc3c[nH]c4ccccc34)CC2)cc1OC returned Tb PYK inh 6.0% and RE007 growth inh -9.7%.
`S=C(NCCc1ccccc1)N/N=C/c1ccccc1Cl` gave CHX counter 10.8*, LmPK inhibitor 6.0%, Tb PYK inh -1.8%, RE007 growth inh -17.0%, Giardia FBPA inh 6.0% and Shiga toxin inh -10.3.
OC(CNCc1cccs1)c1ccccc1 (stereo unspecified) was read as CHX counter 0.8, LmPK inhibitor -1.9%, Tb PYK inh 10.8%, RE007 growth inh -12.8%, Giardia FBPA inh 12.0% and Shiga toxin inh -3.7.
Screening Cc1ccc(-c2nc(NC(=O)c3nn(C)cc3[N+](=O)[O-])sc2C)cc1 returned CHX counter -4.6, LmPK inhibitor 3.2%, Tb PYK inh -3.5%, RE007 growth inh 5.4%, Giardia FBPA inh 0.3% and Shiga toxin inh -15.3.
Screening O=C(Cc1nc2ccccc2[nH]c1=O)c1ccccc1 returned CHX counter 51.1*, LmPK inhibitor -16.9%, Tb PYK inh -2.1%, RE007 growth inh 9.6%, Giardia FBPA inh -5.9% and Shiga toxin inh 68.9*.
`Cc1cc(C)c(C(=O)CC(=O)c2ccccc2Cl)c(O)c1` gave CHX counter 22.1*, LmPK inhibitor 6.9%, Tb PYK inh 8.4%, RE007 growth inh inconclusive, Giardia FBPA inh -5.5% and Shiga toxin inh 22.3.
`O=C(Nc1ccccc1Cl)c1ccc(C(=O)Nc2ccccc2Cl)cc1` gave Tb PYK inh 1.4% and RE007 growth inh 5.8%.

Source: PubChem BioAssay (National Center for Advancing Translational Sciences (NCATS))
